{"source": "PubChem BioAssay (Tox21)", "note": "Inconclusive results are not listed. The source made the active and inactive calls. Calls follow the shape of the dose curve; as a rule, active = well fitted activation curve with a large enough effect in the signal ratio in the repeat runs (not every such curve was filed as active); inconclusive = weak or mixed curves; inactive = flat fitted curve, though single readings scatter; the % refers to the signal ratio. % is scaled to controls: 0 for no effect and ±100 for the full control effect.", "data": [{"experiment": "qHTS assay to identify small molecule agonists of H2AX (AID 1224845)", "conditions": "CHO-K1 phospho-H2AX Ser139 HTRF, 3 h; series mostly up to 154 µM; activation (H2AX phosphorylation): at the top concentration", "text": "National Center for Advancing Translational Sciences [NCATS]\nNIH Chemical Genomics Center [NCGC]\nU.S. Environmental Protection Agency [EPA]\nNational Institutes of Environmental Health Sciences [NIEHS]\nNational Toxicology Program [NTP]\nU.S. Food and Drug Administration [FDA]\nHTRF phospho-H2AX (Ser139) assay (Cisbio Bioassays, US) enables the quantitative detection of the histone variant H2AX when phosphorylated on serine 139. When double-stranded DNA breaks, either by ionizing radiation or endogenous physiological processes, H2AX becomes phosphorylated at Ser139. This phospho-Ser139 serves as a sensitive biomarker for the detection of such breaks, localizing the site of DNA repair. So, HTRF phospho-H2AX Ser139 is a pertinent assay to study genome stability, the cell cycle, DNA repair, and it serves as a biomarker for cancer, and to understand aging. Wild type CHO-K1 cells were used to identify the inducers of Phospho-H2AX Ser 139 from the Tox21 10K compound collections.\nTox21 Assay Protocol Summary:\nThe CHO-K1 cells suspended in culture medium containing 10% FBS were dispensed at 1000 cells/ 3 ul/well in 1536-well white wall/solid bottom plates (Greiner Bio-One North America, NC) using a Multidrop Combi (Thermo Fisher Scientific Inc., Waltham, MA). After the assay plates were incubated at 37C overnight, 23 nl of compounds at 15 concentrations (from 5-48 columns) or positive control (from 1 to 4 columns) were transferred to the assay plates using a Pintool station (Wako, San Diego, CA) into each well resulting in a final DMSO concentration of 0.76%. After 3hr incubation at 37C, 1 uL/well Supplemented Lysis buffer (diluted 100 fold blocking reagent in lysis buffer) (HTRF Phospho-H2A.X (S139) Assay kit from Cisbio US Inc., Bedford, MA) was added using a Flying Reagent Dispenser (FRD) (Aurora Discovery, CA). After 10sec spin at 1000 rpm in a plate centrifuge, the assay plates were incubated at room temperature for 30 min. Then followed by the addition of 1 uL/well detection buffer (containing a mixture of two antibodies, one labeled with cryptate, Anti pH2AX (S139)-K and another labeled with d2, Anti H2AX-d2) using FRD. After incubation at room temperature for 24 hr, the time resolved fluorescence at excitation 320 nm and emissions at 665 nm and 620 nm was measured using an Envision plate reader (PerkinElmer, Waltham, MA).", "values": [{"smiles": "COC(=O)c1cc(S(N)(=O)=O)ccc1OC", "activation (H2AX phosphorylation)": "-0.0722% [at 70.9 µM] (inactive)"}, {"smiles": "c1ccc(COCc2ccccc2)cc1", "activation (H2AX phosphorylation)": "0.301% (inactive)"}, {"smiles": "CCCCC(CC)CNCC(CC)CCCC", "note": "(stereo not given)", "activation (H2AX phosphorylation)": "-0.0477% (inactive)"}, {"smiles": "CC(=O)CC(c1ccc([N+](=O)[O-])cc1)c1c(O)c2ccccc2oc1=O", "note": "(stereo not given)", "activation (H2AX phosphorylation)": "0.468% [at 70.9 µM] (inactive)"}, {"smiles": "CCOc1cc(N)c(Cl)cc1C(=O)NCC1CN(Cc2ccc(F)cc2)CCO1", "note": "(stereo not given)", "activation (H2AX phosphorylation)": "3.13% [at 70.9 µM] (inactive)"}, {"smiles": "CC(Cl)C(Cl)Cl", "note": "(stereo not given)", "activation (H2AX phosphorylation)": "-4.12% (inactive)"}, {"smiles": "CC(N)CN", "note": "(stereo not given)", "activation (H2AX phosphorylation)": "0.366% (inactive)"}, {"smiles": "CCOC(=O)/C=C/C(=O)O", "activation (H2AX phosphorylation)": "0.602% (inactive)"}, {"smiles": "CC(CCc1ccc2c(c1)OCO2)NN", "note": "(stereo not given)", "activation (H2AX phosphorylation)": "-3.28% [at 70.9 µM] (inactive)"}, {"smiles": "O=C(O)C(Cc1cc(I)c(O)c(I)c1)c1ccccc1", "note": "(stereo not given)", "activation (H2AX phosphorylation)": "-0.481% [at 70.9 µM] (inactive)"}, {"smiles": "CCC(=O)OC/C=C/c1ccccc1", "Potency": "inactive"}, {"smiles": "CNC(=S)NC", "activation (H2AX phosphorylation)": "-2.06% (inactive)"}, {"smiles": "CCOC(=O)OCC", "activation (H2AX phosphorylation)": "-2.05% (inactive)"}, {"smiles": "Cn1c(=O)c2c(ncn2CC(=O)O)n(C)c1=O", "activation (H2AX phosphorylation)": "-3.21% [at 70.9 µM] (inactive)"}, {"smiles": "CN1C(=O)CC(C)(c2ccccc2)C1=O", "note": "(stereo not given)", "activation (H2AX phosphorylation)": "-3.36% [at 70.9 µM] (inactive)"}, {"smiles": "Cc1oncc1C(=O)Nc1ccc(C(F)(F)F)cc1", "Potency": "inactive"}, {"smiles": "C=CCNc1nc(NCC=C)nc(N2CCN(C(c3ccc(F)cc3)c3ccc(F)cc3)CC2)n1", "activation (H2AX phosphorylation)": "-3.92% [at 70.9 µM] (inactive)"}, {"smiles": "O=C1NCCN1", "activation (H2AX phosphorylation)": "0.496% (inactive)"}, {"smiles": "CNC(=O)N(c1ccccc1)c1ccccc1", "activation (H2AX phosphorylation)": "0.458% (inactive)"}, {"smiles": "O=C(O)c1cccc(O)c1", "activation (H2AX phosphorylation)": "-1.42% (inactive)"}, {"smiles": "CCOC(=O)[C@@H](C)Oc1ccc(Oc2nc3ccc(Cl)cc3o2)cc1", "activation (H2AX phosphorylation)": "-3.01% (inactive)"}, {"smiles": "O=C(Nc1ccccc1)Nc1ccccc1", "activation (H2AX phosphorylation)": "4.4% (inactive)"}, {"smiles": "CCCCCCCCSCCO", "activation (H2AX phosphorylation)": "-2.15% (inactive)"}, {"smiles": "CC(=O)[C@H]1CC[C@H]2[C@@H]3C=CC4=CC(=O)CC[C@@]4(C)[C@@H]3CC[C@]12C", "activation (H2AX phosphorylation)": "0.705% [at 70.9 µM] (inactive)"}, {"smiles": "CCCCC1C(=O)N(c2ccccc2)N(c2ccc(O)cc2)C1=O", "note": "(stereo not given)", "activation (H2AX phosphorylation)": "0.398% [at 70.9 µM] (inactive)"}, {"smiles": "COc1ccc([C@@H]2Sc3ccccc3NC(=O)[C@@H]2O)cc1", "activation (H2AX phosphorylation)": "0.169% [at 70.9 µM] (inactive)"}, {"smiles": "COC(=O)c1cc(Cl)ccc1NS(=O)(=O)C(F)(F)F", "activation (H2AX phosphorylation)": "-2.77% [at 70.9 µM] (inactive)"}, {"smiles": "Fc1ccccc1[C@@H](F)COC1CCC(Nc2ncnc3[nH]ncc23)CC1", "note": "(stereo not given in full)", "activation (H2AX phosphorylation)": "1.52% (inactive)"}, {"smiles": "CCCOc1ccc(S(=O)(=O)N2CCN(CC)CC2)cc1-c1nc2c(CC)n(Cc3ccccn3)nc2c(=O)[nH]1", "activation (H2AX phosphorylation)": "-1.39% (inactive)"}, {"smiles": "NC(=O)Nc1ccc(Cl)c(Cl)c1", "activation (H2AX phosphorylation)": "-0.193% (inactive)"}, {"smiles": "O=C(CCCN1CCN(c2ccc(F)cc2)CC1)NC1c2ccccc2CSc2ccccc21", "note": "(stereo not given)", "activation (H2AX phosphorylation)": "-0.651% [at 70.9 µM] (inactive)"}, {"smiles": "O=C(Nc1ccc([N+](=O)[O-])cc1)Nc1ccc([N+](=O)[O-])cc1", "activation (H2AX phosphorylation)": "-4.38% [at 70.9 µM] (inactive)"}, {"smiles": "CC1(C)O[C@@H]2C[C@H]3[C@@H]4CCC5=CC(=O)C=C[C@]5(C)[C@H]4[C@@H](O)C[C@]3(C)[C@]2(C(=O)CO)O1", "activation (H2AX phosphorylation)": "-0.527% [at 70.9 µM] (inactive)"}, {"smiles": "O=C(O)c1ccc(CO)o1", "activation (H2AX phosphorylation)": "2.88% (inactive)"}, {"smiles": "CCOC(=O)CC(=O)C(=O)OCC", "activation (H2AX phosphorylation)": "-2.69% (inactive)"}, {"smiles": "Cc1oc(C)c(C(=O)Nc2ccccc2)c1C", "activation (H2AX phosphorylation)": "-1.09% (inactive)"}, {"smiles": "CCOC(=N)CC(=O)OCC", "activation (H2AX phosphorylation)": "1.67% (inactive)"}, {"smiles": "C[N+]1(C)CCC(=C(c2ccccc2)c2ccccc2)CC1", "activation (H2AX phosphorylation)": "-2.31% [at 70.9 µM] (inactive)"}, {"smiles": "O=C(OCCOCCO)c1ccccc1Nc1cccc(C(F)(F)F)c1", "activation (H2AX phosphorylation)": "-2.29% [at 70.9 µM] (inactive)"}, {"smiles": "CC1CN(c2cc3c(cc2F)c(=O)c(C(=O)O)cn3-c2ccc(F)cc2F)CCN1", "note": "(stereo not given)", "activation (H2AX phosphorylation)": "-0.572% [at 14 µM] (inactive)"}]}]}
